The target in experiment [1] is T1, Serine/threonine-protein kinase 3 (Homo sapiens) (UniProt Q13188).
T1 sequence (whole entry): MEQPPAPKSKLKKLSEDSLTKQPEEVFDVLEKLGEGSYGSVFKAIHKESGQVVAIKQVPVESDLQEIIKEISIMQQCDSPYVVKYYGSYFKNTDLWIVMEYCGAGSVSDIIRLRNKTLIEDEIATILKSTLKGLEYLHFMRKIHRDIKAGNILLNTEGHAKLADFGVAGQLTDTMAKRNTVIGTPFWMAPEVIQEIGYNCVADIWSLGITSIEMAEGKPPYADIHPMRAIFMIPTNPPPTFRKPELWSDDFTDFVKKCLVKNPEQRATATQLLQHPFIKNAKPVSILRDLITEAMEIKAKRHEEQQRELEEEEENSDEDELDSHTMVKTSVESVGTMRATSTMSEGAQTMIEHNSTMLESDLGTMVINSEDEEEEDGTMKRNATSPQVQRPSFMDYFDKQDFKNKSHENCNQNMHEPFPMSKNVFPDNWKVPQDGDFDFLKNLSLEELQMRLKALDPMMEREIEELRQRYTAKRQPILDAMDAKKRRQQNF
The note with it: at 1 µM.

In experiment [2] the target is T1, Serine/threonine-protein kinase 3 (Homo sapiens). The note with it: at 10 µM.
For experiment [3], the target named is Serine/threonine-protein kinase 24 (Homo sapiens) (UniProt Q9Y6E0). The following applies: at 1 µM.
Experiment [4] has the same target. The following applies: at 10 µM.
Experiment [5] concerns the target T2, Tyrosine-protein kinase Mer (Homo sapiens) (UniProt Q12866).
T2 sequence (whole entry): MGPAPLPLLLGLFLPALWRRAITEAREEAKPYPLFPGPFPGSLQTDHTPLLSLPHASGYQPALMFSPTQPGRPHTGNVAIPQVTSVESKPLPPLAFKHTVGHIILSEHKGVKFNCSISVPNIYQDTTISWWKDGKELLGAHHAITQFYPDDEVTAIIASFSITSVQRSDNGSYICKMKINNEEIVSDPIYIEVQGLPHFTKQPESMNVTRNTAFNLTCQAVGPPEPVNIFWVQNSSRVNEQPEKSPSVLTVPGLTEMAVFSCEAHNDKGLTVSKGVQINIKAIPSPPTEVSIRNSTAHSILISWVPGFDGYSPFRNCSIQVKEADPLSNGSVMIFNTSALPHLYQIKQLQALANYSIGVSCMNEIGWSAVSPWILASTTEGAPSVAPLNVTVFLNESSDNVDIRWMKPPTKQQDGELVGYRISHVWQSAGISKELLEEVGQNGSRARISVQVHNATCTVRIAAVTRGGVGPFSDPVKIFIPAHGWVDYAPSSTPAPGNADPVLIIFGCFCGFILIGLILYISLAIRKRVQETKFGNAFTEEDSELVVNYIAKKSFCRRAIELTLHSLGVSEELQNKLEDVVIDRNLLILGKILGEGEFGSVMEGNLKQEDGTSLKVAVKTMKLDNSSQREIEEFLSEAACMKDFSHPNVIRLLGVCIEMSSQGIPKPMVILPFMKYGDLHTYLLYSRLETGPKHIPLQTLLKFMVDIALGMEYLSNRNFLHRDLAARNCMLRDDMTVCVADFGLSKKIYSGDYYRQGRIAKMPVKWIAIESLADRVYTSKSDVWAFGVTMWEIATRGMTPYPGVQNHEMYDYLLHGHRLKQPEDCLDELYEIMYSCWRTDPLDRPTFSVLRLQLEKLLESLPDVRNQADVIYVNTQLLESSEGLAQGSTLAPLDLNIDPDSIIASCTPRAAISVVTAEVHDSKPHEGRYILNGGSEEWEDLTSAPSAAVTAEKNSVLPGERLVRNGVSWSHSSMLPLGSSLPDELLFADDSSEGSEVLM
The note with it: at 1 µM.

Experiment [6] has as its target T2, Tyrosine-protein kinase Mer (Homo sapiens). The following applies: at 10 µM.
The target of experiment [7] is MAP kinase-interacting serine/threonine-protein kinase 2 (Homo sapiens) (UniProt Q9HBH9). The note with it: at 1 µM.
Experiment [8] shares this target. The following applies: at 10 µM.
Experiment [9] deals with Hepatocyte growth factor receptor (Homo sapiens) (UniProt P08581). The note with it: at 1 µM.
Experiment [10] has the same target. The following applies: at 10 µM.

Hepatocyte growth factor receptor (Homo sapiens), sequence (P08581 whole entry): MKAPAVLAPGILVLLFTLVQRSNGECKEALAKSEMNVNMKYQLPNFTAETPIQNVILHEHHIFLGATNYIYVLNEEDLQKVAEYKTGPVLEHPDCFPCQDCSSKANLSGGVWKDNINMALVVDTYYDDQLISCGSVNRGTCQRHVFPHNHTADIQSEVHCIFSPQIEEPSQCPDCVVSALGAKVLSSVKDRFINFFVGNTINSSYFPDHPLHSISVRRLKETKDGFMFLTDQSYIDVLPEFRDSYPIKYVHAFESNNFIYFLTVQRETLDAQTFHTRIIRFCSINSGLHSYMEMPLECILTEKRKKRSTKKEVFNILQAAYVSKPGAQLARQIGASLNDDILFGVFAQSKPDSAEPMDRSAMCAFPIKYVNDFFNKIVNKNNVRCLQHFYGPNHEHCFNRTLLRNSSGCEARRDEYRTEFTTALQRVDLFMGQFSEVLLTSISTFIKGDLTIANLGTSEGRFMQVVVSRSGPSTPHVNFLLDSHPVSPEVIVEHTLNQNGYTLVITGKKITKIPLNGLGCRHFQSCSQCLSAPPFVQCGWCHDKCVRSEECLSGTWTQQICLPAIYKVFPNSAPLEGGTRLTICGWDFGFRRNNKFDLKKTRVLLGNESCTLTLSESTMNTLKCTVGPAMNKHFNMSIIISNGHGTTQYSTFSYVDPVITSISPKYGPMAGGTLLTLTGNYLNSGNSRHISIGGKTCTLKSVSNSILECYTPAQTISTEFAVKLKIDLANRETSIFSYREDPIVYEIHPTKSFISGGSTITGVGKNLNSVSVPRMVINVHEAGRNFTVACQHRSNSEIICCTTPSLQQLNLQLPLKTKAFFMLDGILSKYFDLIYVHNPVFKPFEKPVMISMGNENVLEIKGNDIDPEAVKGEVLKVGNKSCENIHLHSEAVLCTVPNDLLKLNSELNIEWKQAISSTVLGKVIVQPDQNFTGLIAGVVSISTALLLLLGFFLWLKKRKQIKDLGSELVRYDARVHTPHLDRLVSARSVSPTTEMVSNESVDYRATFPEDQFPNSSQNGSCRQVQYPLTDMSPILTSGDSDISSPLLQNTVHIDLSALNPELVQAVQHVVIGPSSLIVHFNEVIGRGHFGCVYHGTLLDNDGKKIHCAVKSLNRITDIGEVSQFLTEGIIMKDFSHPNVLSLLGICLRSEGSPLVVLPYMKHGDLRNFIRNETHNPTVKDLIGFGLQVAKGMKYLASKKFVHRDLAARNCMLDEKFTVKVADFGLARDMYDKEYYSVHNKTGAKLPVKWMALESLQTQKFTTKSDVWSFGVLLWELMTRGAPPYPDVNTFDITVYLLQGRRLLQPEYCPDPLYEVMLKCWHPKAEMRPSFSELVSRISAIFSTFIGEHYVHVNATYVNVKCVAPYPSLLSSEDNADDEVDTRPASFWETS
Serine/threonine-protein kinase 24 (Homo sapiens), sequence (Q9Y6E0 whole entry, looked up): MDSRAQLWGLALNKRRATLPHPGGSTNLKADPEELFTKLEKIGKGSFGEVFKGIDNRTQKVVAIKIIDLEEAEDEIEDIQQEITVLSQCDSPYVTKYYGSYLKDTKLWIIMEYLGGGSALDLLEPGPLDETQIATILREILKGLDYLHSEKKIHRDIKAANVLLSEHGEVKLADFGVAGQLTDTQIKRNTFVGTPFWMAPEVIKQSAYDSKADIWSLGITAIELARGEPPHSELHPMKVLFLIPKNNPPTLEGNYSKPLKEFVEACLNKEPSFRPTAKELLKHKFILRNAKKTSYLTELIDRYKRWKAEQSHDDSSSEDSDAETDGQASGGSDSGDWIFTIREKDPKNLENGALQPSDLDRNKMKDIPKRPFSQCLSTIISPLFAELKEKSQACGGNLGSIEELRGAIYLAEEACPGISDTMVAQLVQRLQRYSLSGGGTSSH
MAP kinase-interacting serine/threonine-protein kinase 2 (Homo sapiens), sequence (Q9HBH9 whole entry, looked up): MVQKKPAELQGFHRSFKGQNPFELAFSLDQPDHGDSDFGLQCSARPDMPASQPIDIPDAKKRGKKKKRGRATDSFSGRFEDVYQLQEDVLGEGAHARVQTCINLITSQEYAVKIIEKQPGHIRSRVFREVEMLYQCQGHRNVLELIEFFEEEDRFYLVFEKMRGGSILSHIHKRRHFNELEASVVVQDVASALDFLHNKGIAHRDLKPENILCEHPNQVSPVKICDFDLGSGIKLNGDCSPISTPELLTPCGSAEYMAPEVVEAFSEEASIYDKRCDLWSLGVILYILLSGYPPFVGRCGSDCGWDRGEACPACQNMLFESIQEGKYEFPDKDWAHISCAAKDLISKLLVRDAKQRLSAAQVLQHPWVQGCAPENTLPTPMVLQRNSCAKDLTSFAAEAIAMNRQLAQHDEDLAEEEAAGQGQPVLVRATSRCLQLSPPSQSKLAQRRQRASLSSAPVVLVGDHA

Regarding `O=C1NC(=O)C(c2cn(CCCO)c3ncccc23)=C1c1cnccn1`, the residual activity (as a rule, the signal under treatment as a percentage of the control signal) stood at 92% in experiment [1]; 91% in experiment [2]; 73% in experiment [3]; 57% in experiment [4]; 89% in [5]; 86% in [6]. Further, the residual activity in experiment [7] is 76%; in experiment [8] it was 67%.
With `CC(C)(C)c1nc2c3ccc(F)cc3c3c(=O)[nH]ccc3c2[nH]1`, the residual activity was 14% in experiment [1]; 4% in [2]; 41% in [3]; 37% in experiment [4]; 29% in experiment [5]; 42% in [6]. Also, the residual activity in experiment [7] was determined as 66%; in experiment [8] it was 65%.
Take `CCCCc1c(-c2ccc(O)cc2)[nH]c2nccnc12`: the residual activity in [1] turned out to be 86%; in experiment [2], 45%; in experiment [3], 68%; in [4], 38%; in experiment [5], 73%; in [6] it was 71%. In addition, the residual activity in experiment [7] came to 86%; in [8], 76%.
As for `Nc1ncnc2c1c(-c1ccc(Oc3ccccc3)cc1)cn2C1CCCC1`, the residual activity in experiment [1] is 91%; in experiment [2], 11%; in [3] it was 56%; in experiment [4], 52%; in experiment [5], 102%; in experiment [6], 52%. The residual activity was found to be 72% in [9], 34% in experiment [10], 75% in experiment [7] and 24% in [8].
In the case of `Cn1c2ccccc2c2c3c(c4c5ccccc5n(CCC#N)c4c21)CNC3=O`, the residual activity in [1] was 2%; in experiment [2], 2%; in experiment [3], 47%; in [4] it was 57%; in [9] it was 107%; in [10] it was 106%. The residual activity in experiment [7] and in experiment [8] was 10% each time.
Consider `O=C1Cc2c([nH]c3ccc([N+](=O)[O-])cc23)-c2ccccc2N1`, for which the residual activity in experiment [1] worked out at 71%; in [2], 21%; in [3], 51%; in experiment [4], 47%.
As for `O=C1Nc2ccc(Cl)cc2/C1=C/c1cc(Cl)c(O)c(Cl)c1`, the residual activity worked out at 49% in experiment [1]; 2% in experiment [2]; 56% in [3]; 50% in experiment [4]; 92% in [5]; 58% in experiment [6]. The residual activity was found to be 87% in [9], 79% in experiment [10], 90% in experiment [7] and 61% in experiment [8].
`O=C1NC(=O)C(c2c[nH]c3ccccc23)=C1c1c[nH]c2ccccc12`: the residual activity stood at 64% in [1]; 9% in [2]; 21% in experiment [3]; 2% in experiment [4]; 33% in [6]; 43% in [10].
Turning to `CSc1nc(-c2ccc(F)cc2)c(-c2ccnc(NC(C)c3ccccc3)c2)[nH]1` (stereo unspecified), the residual activity in experiment [1] came out at 101%; in experiment [2] it was 74%; in experiment [3] it was 99%; in experiment [4] it was 78%; in experiment [6], 79%; in experiment [9], 125%. Besides, the residual activity in [10] came out at 82%; in [8] it was 95%.
For the molecule `COc1cc2ncnc(Nc3cccc(Cl)c3)c2cc1OC`, the residual activity was 100% in [1]; 74% in experiment [2]; 74% in experiment [4]; 51% in experiment [6]; 77% in experiment [9]; 70% in experiment [10]. In addition, the results for the residual activity in [7] and in experiment [8] were 33% and 10%, respectively.
`CN(C)S(=O)(=O)c1ccc2c(c1)/C(=C/c1cc3c([nH]1)CCCC3)C(=O)N2`: the residual activity was determined as 28% in experiment [1]; 22% in experiment [2]; 60% in experiment [3]; 30% in [4]; 12% in [5]; 13% in experiment [6]. The figures for the residual activity in [10], in experiment [7] and in experiment [8] were 130%, 96% and 89%, respectively.
On to `Nc1n[nH]c2nc3ccccc3nc12`, for which the residual activity in experiment [1] is 117%; in [2], 95%; in experiment [3] it was 81%; in [4] it was 70%; in experiment [5] it was 95%; in [6], 73%. Moreover, the results for the residual activity in experiment [9] and in experiment [10] were 92% and 100%, respectively.
Take `O=C(c1cc2cc(O)ccc2[nH]1)c1cc2cc(O)ccc2[nH]1`: the residual activity was found to be 56% in experiment [1]; 18% in [2]; 48% in experiment [3]; 9% in experiment [4]; 47% in experiment [5]; 7% in experiment [6]. Moreover, the residual activity in [9] was found to be 74%; in experiment [10], 29%; in experiment [7] it was 33%; in experiment [8], 8%.
Consider `N#C/C(=C1/Nc2ccccc2S1)c1ccnc(NCCc2cccnc2)n1`, for which the residual activity in experiment [1] is 97%; in [2], 56%; in experiment [3], 89%; in experiment [4], 61%; in experiment [5] it was 82%; in experiment [6], 69%. The residual activity is 138% in experiment [9], 74% in [10], 36% in [7] and 8% in experiment [8].
Take `O=C(NC(NC(=S)Nc1ccc(F)c([N+](=O)[O-])c1)C(Cl)(Cl)Cl)C(c1ccccc1)c1ccccc1` (stereo unspecified): the residual activity in experiment [1] stood at 98%; in experiment [2], 71%; in [3] it was 86%; in experiment [4] it was 82%.
For the molecule `COc1cc2nccc(Oc3ccc(NC(=S)NC(=O)c4ccccc4C)cc3)c2cc1OC`, the residual activity came to 97% in experiment [1]; 77% in experiment [2]; 65% in experiment [3]; 68% in experiment [4]; 14% in experiment [5]; 4% in [6]. In addition, the residual activity turned out to be 28% in [9], 4% in [10], 91% in experiment [7] and 93% in experiment [8].
With `Nc1nc(Nc2ccc(S(N)(=O)=O)cc2)nn1C(=O)c1c(F)cccc1F`, the residual activity in [1] amounted to 34%; in experiment [2] it was 4%; in [3], 61%; in experiment [4] it was 6%; in experiment [6] it was 1%; in experiment [9], 45%. Moreover, the residual activity in [10] came out at 10%; in [7], 95%; in [8], 66%.
Consider `O=c1cc(N2CCNCC2)oc2c(-c3ccccc3)cccc12`, for which the residual activity was found to be 95% in experiment [1]; 104% in experiment [2]; 59% in experiment [3]; 55% in [4]; 87% in experiment [6].
Take `O=C(Nc1nc2ccccc2n1CCN1CCOCC1)c1cccc([N+](=O)[O-])c1`: the residual activity was found to be 102% in [1]; 83% in experiment [2]; 71% in experiment [3]; 74% in experiment [4]; 75% in experiment [5]; 65% in [6].
Consider `Cn1sc(=O)n(Cc2ccccc2)c1=O`, for which the residual activity in experiment [1] came to 98%; in experiment [2], 97%; in experiment [3], 71%; in [4], 70%; in experiment [5] it was 96%; in experiment [6] it was 98%. In addition, the residual activity in [9] came out at 141%; in [10] it was 95%; in [7] it was 97%; in experiment [8] it was 89%.
For `O=C1NC(=O)c2c1c1c3ccccc3[nH]c1n1cncc21`, the residual activity was found to be 68% in experiment [1]; 33% in [2]; 56% in [3]; 34% in experiment [4]; 37% in experiment [5]; 21% in [6]. The residual activity turned out to be 146% in experiment [9], 92% in [10], 32% in [7] and 21% in [8].
Consider `CCCC(=O)Oc1ccc2[nH]c(C(=O)c3cc4ccccc4[nH]3)cc2c1`, for which the residual activity in experiment [1] is 105%; in [2] it was 71%; in [3], 67%; in experiment [4], 68%; in experiment [6], 81%; in experiment [10], 127%. Also, the residual activity amounted to 99% in experiment [7] and 100% in experiment [8].
In the case of `CCN(CC)CCNC(=O)c1c(C)[nH]c(/C=C2\C(=O)Nc3ccc(Cl)cc32)c1C`, the residual activity amounted to 34% in experiment [1]; 2% in experiment [2]; 8% in [3]; 1% in [4]; 7% in experiment [5]; 0% in experiment [6]. Further, the residual activity in experiment [9] is 45%; in experiment [10] it was 7%; in experiment [7], 99%; in experiment [8], 45%.
As to `CC(C)c1nn(-c2c(Cl)cccc2Cl)c2nc(Cc3ccc(OCCO)cc3)[nH]c(=O)c12`, the residual activity was found to be 109% in experiment [1]; 78% in experiment [2]; 23% in experiment [3]; 2% in experiment [4]; 98% in experiment [5]; 75% in [6]. Further, the residual activity in experiment [9] was found to be 146%; in experiment [10] it was 75%; in [7], 103%; in [8], 102%.
In the case of `COc1cc2nccc(Oc3ccc(NC(=O)Nc4cc(C)on4)c(Cl)c3)c2cc1OC`, the residual activity was found to be 68% in experiment [1]; 28% in experiment [2]; 118% in experiment [3]; 78% in experiment [4]; 7% in experiment [5]; 4% in experiment [6]. Moreover, the residual activity in [7] came to 105%; in experiment [8] it was 64%.
Take `O=C1NC(=O)C(c2cn(CCCn3ccnc3)c3ccccc23)=C1Nc1ccccc1`: the residual activity in experiment [1] was determined as 64%; in [2], 13%; in experiment [3], 20%; in [4] it was 8%; in experiment [9], 114%; in [10], 79%.

These data come from ChEMBL document CHEMBL2218924, “A broad activity screen in support of a chemogenomic map for kinase signalling research and drug discovery” (Biochem J, 2013).
